# Measured values published in ChEMBL document CHEMBL3988442, “University of Dundee, Small-Polar-MMV Screening Library” (2021).
# For part of these data: Entries with a potency or affinity are not part of this list.
# Tests used:
# Design in all cases: scale not given: direction of the effect not stated beside the values
# [1] = biological target: Protein translocase subunit SecA (Escherichia coli (strain K12)) (UniProt P10408); test: Assay to Identify E. coli SecA ATPase Inhibitors; assay type: functional; conditions: 30 µM
# Sequence of Protein translocase subunit SecA (Escherichia coli (strain K12)) (P10408 whole entry): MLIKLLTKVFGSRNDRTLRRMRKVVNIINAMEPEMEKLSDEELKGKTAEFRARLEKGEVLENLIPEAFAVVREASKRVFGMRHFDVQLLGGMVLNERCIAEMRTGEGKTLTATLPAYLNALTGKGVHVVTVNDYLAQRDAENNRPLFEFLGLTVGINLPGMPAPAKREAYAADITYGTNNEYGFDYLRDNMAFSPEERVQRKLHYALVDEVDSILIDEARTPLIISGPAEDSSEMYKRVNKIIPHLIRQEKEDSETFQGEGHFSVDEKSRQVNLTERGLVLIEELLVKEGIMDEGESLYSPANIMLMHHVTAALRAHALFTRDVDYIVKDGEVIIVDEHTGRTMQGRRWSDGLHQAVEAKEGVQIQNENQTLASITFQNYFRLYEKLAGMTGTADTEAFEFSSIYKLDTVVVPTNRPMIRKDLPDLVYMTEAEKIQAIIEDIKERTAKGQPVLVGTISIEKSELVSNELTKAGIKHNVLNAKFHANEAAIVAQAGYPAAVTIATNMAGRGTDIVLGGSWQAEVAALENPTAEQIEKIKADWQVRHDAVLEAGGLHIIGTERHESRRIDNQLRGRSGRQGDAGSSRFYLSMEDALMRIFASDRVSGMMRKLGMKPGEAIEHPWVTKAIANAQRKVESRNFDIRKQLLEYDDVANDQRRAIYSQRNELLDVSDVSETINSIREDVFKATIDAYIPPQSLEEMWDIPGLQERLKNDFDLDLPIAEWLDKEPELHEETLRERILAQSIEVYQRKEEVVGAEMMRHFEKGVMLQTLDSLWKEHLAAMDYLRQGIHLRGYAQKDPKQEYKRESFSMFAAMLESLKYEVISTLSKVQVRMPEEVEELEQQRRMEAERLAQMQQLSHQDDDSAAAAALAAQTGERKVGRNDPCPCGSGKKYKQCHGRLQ
# [2] = biological target: T1, Ubiquitin-activating enzyme e1, putative (Leishmania donovani (strain BPK282A1)) (UniProt E9BSI1); test: Leishmania donovani Ubiquitin Activating Enzyme (LdE1); assay type: functional; conditions: 30 µM
# T1 sequence (whole entry): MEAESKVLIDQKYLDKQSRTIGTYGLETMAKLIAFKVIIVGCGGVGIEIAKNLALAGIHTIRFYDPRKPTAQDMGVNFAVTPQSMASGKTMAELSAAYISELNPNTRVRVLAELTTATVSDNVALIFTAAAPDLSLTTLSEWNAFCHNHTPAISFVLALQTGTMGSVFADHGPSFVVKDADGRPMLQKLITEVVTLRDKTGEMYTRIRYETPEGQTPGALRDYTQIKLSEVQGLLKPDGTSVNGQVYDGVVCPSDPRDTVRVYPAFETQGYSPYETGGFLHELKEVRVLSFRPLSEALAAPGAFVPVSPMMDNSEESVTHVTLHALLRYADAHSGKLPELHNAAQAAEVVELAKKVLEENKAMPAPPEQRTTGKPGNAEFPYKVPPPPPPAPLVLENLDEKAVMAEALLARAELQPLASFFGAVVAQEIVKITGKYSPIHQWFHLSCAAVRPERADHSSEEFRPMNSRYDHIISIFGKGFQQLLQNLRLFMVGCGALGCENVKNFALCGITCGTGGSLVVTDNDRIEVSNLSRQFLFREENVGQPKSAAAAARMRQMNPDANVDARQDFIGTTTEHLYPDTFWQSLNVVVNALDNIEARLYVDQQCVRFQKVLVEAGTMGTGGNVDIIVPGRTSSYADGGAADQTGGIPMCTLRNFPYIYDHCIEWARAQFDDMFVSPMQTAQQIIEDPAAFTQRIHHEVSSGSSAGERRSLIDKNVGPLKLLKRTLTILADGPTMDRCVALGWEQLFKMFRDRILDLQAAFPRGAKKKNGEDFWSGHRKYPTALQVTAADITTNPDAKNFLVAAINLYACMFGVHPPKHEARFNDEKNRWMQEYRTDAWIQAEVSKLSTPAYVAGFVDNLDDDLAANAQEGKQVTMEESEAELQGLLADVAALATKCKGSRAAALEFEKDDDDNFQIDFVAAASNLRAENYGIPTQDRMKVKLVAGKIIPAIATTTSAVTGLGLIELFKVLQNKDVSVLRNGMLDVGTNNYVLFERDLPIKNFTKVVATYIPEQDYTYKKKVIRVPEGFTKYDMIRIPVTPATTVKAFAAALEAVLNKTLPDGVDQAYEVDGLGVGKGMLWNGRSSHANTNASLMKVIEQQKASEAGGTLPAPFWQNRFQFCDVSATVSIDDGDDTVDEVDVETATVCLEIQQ
# [3] = biological target: T2, Aspartate--tRNA(Asp/Asn) ligase (Mycobacterium tuberculosis (strain ATCC 25618 / H37Rv)) (UniProt P9WFW3); test: Assay for Asp RNA synthetase-1 from Mycobacterium tuberculosis; assay type: functional; conditions: 30 µM; further: in the data most compounds retested in dose-response had high values
# T2 sequence (whole entry): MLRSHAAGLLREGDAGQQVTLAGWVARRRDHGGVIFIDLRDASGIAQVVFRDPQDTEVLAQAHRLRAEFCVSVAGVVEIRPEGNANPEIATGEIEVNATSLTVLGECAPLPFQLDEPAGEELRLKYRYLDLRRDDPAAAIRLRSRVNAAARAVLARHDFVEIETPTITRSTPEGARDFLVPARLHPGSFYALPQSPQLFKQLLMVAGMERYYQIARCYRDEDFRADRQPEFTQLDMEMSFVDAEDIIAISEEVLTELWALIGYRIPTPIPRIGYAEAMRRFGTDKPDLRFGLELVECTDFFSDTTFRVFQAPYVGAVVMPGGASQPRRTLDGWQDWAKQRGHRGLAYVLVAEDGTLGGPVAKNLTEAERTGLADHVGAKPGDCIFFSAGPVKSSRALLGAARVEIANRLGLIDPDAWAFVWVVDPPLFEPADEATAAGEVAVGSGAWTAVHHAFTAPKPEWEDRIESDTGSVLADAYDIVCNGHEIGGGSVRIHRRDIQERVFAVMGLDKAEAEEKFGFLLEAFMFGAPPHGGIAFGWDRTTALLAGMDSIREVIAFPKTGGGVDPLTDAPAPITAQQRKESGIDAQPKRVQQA
# [4] = biological target: Sialic acid-binding Ig-like lectin 9 (Homo sapiens) (UniProt Q9Y336); test: Hs-Siglec9 ALPHAscreen SOP 20170721; conditions: 10 µM
# Sequence of Sialic acid-binding Ig-like lectin 9 (Homo sapiens) (Q9Y336 whole entry): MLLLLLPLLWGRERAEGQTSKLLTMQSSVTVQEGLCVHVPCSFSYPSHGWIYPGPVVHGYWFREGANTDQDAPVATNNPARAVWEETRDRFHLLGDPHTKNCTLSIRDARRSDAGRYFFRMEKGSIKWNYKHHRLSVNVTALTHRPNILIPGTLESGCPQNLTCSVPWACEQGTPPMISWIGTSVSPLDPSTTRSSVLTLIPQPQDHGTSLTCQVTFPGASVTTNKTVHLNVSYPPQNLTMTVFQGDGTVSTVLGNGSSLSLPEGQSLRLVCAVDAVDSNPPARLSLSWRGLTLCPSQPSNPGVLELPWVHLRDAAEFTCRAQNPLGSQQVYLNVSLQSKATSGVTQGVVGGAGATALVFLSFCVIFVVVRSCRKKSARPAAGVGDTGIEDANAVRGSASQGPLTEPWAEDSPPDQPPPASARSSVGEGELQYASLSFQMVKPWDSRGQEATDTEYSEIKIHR
# [5] = system: Trypanosoma cruzi; test: Trypanosoma cruzi phosphomannomutase and mannose-1-phosphate guanylyltransferase assay; assay type: functional; conditions: 10 µM
# [6] = biological target: T3, Arginase-2, mitochondrial (Homo sapiens) (UniProt P78540); test: in vitro enzyme assay to detect the production of urea directly proportional to the activity of Arginase II; assay type: functional; conditions: 33.3 µM; further: in the data most compounds retested in dose-response had high values
# T3 sequence (whole entry): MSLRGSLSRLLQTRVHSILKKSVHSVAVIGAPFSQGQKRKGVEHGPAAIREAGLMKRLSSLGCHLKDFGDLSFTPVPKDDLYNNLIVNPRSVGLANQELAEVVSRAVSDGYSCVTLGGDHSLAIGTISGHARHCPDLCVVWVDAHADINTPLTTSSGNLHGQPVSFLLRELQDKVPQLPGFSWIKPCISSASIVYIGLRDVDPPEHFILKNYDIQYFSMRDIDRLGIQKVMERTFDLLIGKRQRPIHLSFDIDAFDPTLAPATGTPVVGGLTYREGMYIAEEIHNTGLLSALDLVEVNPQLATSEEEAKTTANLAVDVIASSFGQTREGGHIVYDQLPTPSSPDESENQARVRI
# [7] = biological target: T4, Proteasome subunit beta (Trypanosoma cruzi) (UniProt O96673); test: Trypanosoma cruzi proteasome chymotrypsin-like activity (TcProtChymo) assay.; further: in the data most compounds retested in dose-response had high values; assay type: functional; conditions: 9.37 µM
# T4 sequence (whole entry): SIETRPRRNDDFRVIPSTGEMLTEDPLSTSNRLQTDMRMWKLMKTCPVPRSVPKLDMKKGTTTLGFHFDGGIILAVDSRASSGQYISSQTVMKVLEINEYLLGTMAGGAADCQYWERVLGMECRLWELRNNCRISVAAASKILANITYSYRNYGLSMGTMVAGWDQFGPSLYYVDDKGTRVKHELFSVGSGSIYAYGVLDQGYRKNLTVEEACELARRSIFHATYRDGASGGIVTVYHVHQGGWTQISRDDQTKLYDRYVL
# [8] = organism: Homo sapiens; test: To identify inhibition of the IFN signalling (Jak-Stat) pathway via expression of an eGFP reporter gene under the control of an IFN-stimulated response element (ISRE) containing MxA promoter.; assay type: functional; conditions: 30 µM
# [9] = biological target: Shiga toxin 2 (Escherichia coli O157:H7) (UniProt P09385+P09386); test: E. coli 0.157:H7 Shiga Toxin SOP - stx2 screening assay; assay type: functional; conditions: 30 µM
# [10] = biological target: T5, Tyrosyl-tRNA synthetase, putative (Trypanosoma cruzi (strain CL Brener)) (UniProt Q4DSP6); test: Trypanosoma cruzi tyrosyl tRNA synthetase (TcYRS) _High Tyrosine SOP; assay type: functional; conditions: 30 µM; further: in the data most compounds retested in dose-response had high values
# T5 sequence (whole entry): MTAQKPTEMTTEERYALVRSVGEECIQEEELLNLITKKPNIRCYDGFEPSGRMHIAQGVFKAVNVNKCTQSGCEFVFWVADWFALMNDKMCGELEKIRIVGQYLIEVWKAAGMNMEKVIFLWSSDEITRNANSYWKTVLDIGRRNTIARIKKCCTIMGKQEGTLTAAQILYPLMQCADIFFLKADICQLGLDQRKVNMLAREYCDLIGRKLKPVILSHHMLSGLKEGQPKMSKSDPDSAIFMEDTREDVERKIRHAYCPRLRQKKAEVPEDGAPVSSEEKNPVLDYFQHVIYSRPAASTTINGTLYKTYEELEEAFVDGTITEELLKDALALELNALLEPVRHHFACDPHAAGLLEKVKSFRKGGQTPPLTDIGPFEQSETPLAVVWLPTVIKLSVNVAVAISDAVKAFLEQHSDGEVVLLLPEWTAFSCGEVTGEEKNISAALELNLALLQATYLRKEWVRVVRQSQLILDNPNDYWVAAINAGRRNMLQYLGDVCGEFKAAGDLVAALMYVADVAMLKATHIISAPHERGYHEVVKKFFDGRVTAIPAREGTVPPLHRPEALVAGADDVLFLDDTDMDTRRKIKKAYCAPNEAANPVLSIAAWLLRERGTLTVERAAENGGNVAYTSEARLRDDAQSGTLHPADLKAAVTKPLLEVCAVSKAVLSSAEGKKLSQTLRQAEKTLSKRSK
# [11] = biological target: T5, Tyrosyl-tRNA synthetase, putative (Trypanosoma cruzi (strain CL Brener)); test: Trypanosoma cruzi tyrosyl tRNA synthetase (TcYRS) SOP; assay type: functional; conditions: 30 µM
# [12] = biological target: Chromo domain-containing protein 1 (Saccharomyces cerevisiae (strain ATCC 204508 / S288c) (Baker's yeast)) (UniProt P32657); test: ScCHD-1 Enzyme Inhibition Assay; assay type: functional; conditions: 30 µM; further: in the data most compounds retested in dose-response had high values
# Sequence of Chromo domain-containing protein 1 (Saccharomyces cerevisiae (strain ATCC 204508 / S288c) (Baker's yeast)) (P32657 whole entry, the tested form may be a part): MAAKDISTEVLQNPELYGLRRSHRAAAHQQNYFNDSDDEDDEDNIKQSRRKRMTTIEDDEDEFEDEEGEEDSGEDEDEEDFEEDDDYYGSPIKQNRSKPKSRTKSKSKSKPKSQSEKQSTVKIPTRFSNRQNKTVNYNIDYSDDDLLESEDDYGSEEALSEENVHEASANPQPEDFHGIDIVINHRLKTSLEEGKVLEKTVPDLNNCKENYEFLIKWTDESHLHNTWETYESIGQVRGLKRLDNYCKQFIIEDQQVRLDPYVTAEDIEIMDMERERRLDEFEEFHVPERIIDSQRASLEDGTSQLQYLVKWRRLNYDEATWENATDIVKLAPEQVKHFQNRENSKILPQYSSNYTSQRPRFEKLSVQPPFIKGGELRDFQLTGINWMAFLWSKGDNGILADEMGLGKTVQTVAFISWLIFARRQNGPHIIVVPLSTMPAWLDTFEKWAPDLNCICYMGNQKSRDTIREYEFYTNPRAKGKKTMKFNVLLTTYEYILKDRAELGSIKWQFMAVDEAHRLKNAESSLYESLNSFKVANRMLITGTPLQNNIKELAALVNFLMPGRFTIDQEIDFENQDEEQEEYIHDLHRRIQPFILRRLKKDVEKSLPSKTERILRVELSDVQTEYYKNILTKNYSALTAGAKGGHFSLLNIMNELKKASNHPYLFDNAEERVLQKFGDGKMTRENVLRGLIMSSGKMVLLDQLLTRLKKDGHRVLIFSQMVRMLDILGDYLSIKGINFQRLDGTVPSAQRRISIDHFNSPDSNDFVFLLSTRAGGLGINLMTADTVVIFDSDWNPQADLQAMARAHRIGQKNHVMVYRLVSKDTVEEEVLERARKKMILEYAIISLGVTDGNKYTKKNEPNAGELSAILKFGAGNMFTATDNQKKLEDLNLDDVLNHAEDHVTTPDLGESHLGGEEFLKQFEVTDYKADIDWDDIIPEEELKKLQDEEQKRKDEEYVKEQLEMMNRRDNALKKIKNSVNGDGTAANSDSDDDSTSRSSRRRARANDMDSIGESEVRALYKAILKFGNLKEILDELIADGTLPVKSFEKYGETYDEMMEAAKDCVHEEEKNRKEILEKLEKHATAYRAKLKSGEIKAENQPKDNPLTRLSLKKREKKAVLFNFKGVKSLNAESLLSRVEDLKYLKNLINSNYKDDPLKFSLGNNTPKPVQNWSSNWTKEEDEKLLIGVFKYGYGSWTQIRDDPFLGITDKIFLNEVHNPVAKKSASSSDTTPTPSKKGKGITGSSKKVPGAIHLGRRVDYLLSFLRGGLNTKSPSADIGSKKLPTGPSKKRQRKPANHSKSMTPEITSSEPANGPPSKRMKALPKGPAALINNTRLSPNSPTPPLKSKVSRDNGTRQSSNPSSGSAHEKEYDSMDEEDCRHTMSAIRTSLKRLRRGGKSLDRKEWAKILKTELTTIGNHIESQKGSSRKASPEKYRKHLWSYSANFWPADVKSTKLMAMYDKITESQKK
# [13] = biological target: AMP-activated protein kinase, AMPK (Homo sapiens) (UniProt P54646+O43741+P54619+Q9UGJ0+Q9Y478+Q13131+Q9UGI9); test: AMP-dependent Kinase enzyme assay. An in vitro enzyme assay that detects ADP turnover that is directly proportional to AMPK activity. This uses naive AMPK that is activated during the assay with MK-8722; assay type: functional; conditions: 30 µM
SMILES,Percent Effect [1] [%],Percent Effect [2] [%],Percent Effect [3] [%],Percent Effect [4] [%],Percent Effect [5] [%],Percent Effect [6] [%],Percent Effect [7] [%],Percent Effect [8] [%],Percent Effect [9] [%],Percent Effect [10] [%],Percent Effect [11] [%],Percent Effect [12] [%],Percent Effect [13] [%]
Cc1noc(C)c1CN1CCO[C@H]2CN(CC3CC3)C[C@H]21,-4.84,11.7,-1.48,9.57,4.58,3.24,18.4,2.94,-2.75,8.95,20.5,12.9,
COCC(=O)NC1CC2(CCN(CCF)CC2)Oc2ccccc21 (configuration not stated),-7.73,1.3,-6.51,-0.183,-2.63,1.37,8.67,16.2,6.84,0,-2.5,-22.9,
O=C1C[C@H]2[C@H](CCN2Cc2ccccn2)N1CC1CC1,-3.35,11.7,1.05,-4.27,-5.25,5.02,12.4,12.4,-21.2,6.76,2.5,-6.54,
NC(=O)CN1CCCN(C(=O)Cc2ccc3c(c2)OCO3)CC1,-0.196,5.33,-1.81,2.43,-7.43,3.55,3.48,12,-21.4,3.68,10.3,-7.19,
Cn1cc(CN2C[C@@H]3[C@@H](C2)OCC(=O)N3Cc2ccncc2)cn1,-5.79,3.9,4.5,-1.61,1.07,0.81,15.8,8.18,1.35,-0.526,17.9,0.0412,
CCc1nc(CN2CCN(C(=O)Cc3c(C)noc3C)CC2)cs1,-0.475,12.8,-3.43,-11.1,2.72,2.87,6.06,10.4,-8.34,6.22,13.2,-5.04,
O=C(Cc1ccc(-n2cccn2)cc1)N1CCN2CCCCC2C1 (configuration not stated),-4.18,-10.7,-7.19,2.63,-5.42,3.55,9.58,0.299,-24.9,1.58,5.13,-13.6,
CCc1ccc(CN2CCN(C)c3ncccc3C2)o1,-8.73,1.3,-0.259,15.1,-1.27,-3.24,7.68,6.96,1.33,3.68,-5.13,-4.2,
O=C(Cc1c(F)cccc1F)N1CCN(CC(=O)N2CCCC2)CC1,-1.5,-1.3,-5.83,-2.19,-0.938,4.57,22.1,12.9,16.1,4.83,10,-6.7,
CCc1cnc(N2CC3(CCN(Cc4ccsc4)C3)C2)nc1,-5.86,3.9,14.2,-1.39,-7.3,0,9.27,12.9,-11,8.95,2.56,-4.35,
CSc1nccc(N2CCN(C)C3(CCNC(=O)CC3)C2)n1 (configuration not stated),-5.63,8,-0.126,2.82,-1.66,5.73,12.6,-2.91,,3.83,13.6,-6.95,-1.22
